{
  "source": "PubChem BioAssay (NCATS)",
  "note": "Inconclusive results are not listed. The source made the active and inactive calls. Calls follow the shape of the dose curve; as a rule, active = well fitted inhibition curve with a large enough effect; inconclusive = small, poorly fitted or top-dose-only effect; inactive = flat fitted curve, though single readings scatter. % is scaled to controls: 0 for no effect and ±100 for the full control effect; potency is read from the fitted curve at half-maximal effect.",
  "data": [
    {"tested_on": "HEK293", "test": "Cytotoxic Profiling of Annotated Libraries Using Quantitative High-Throughput Screening (AID 1296008); also: nearly all actives have a fitted effect of over 60% in size", "details": "Five cell lines viability, CellTiter-Glo ATP luminescence, 48-72 h; max response: stronger effect = lower value", "text": "Cell-based phenotypic screening is a commonly used approach to discover biological pathways, novel drug targets, chemical probes and high-quality hit-to-lead molecules. Many hits identified from high-throughput screening campaign are ruled out through a series of follow-up potency, selectivity/specificity, and cytotoxicity assays. Prioritization of molecules with little or no cytotoxicity for a more in-depth downstream evaluation influence the future direction of projects, so cytotoxicity profiling of the screening libraries at early stage is essential for increasing the likelihood of candidate success. […] For the annotated library, we also examined the primary targets and mechanistic pathways regularly associated with cell death. To our knowledge, this is the first study to use high-throughput screening to profile large libraries for cytotoxicity assessment in both normal and cancer cell lines. In summary, the results generated here constitutes a valuable resource for the scientific community and provides insight on identifying cytotoxic compounds with particular mechanisms of action, and prioritizing compounds with suitable cytotoxicity profile for further evaluation.\nA pintool (Kalypsys) was used to transfer 23 nL of compound solution to the 1536-well assay plates. After 48 or 72 hr incubation at 37 degree Celsius, 5% CO2 and 95% humidity, 2.5 uL of CellTiter-Glo (Promega) was dispensed into each well using a dispenser (Aspect Automation, St. Paul, MN) with solenoid valves (Lee Valves, Westbrook CT). Plates were left at room temperature for 10 min before imaging the ATP-coupled luminescence using a ViewLux microplate imager (PerkinElmer, Waltham, MA).", "values": [
      {"smiles": "CCOP(=S)(OCC)O/N=C(\\C#N)c1ccccc1", "outcome": "inactive"},
      {"smiles": "ClCCCN1CCN(c2cccc(Cl)c2)CC1", "outcome": "inactive"},
      {"smiles": "NC(=O)OCCCc1ccccc1", "max response": "3.07% (inactive)"},
      {"smiles": "CCN(Cc1ccc(Cl)nc1)/C(=C/[N+](=O)[O-])NC", "outcome": "inactive"},
      {"smiles": "CCO[C@H]1O[C@@H]2OC3(C)CC[C@H]4[C@H](C)CC[C@@H]([C@H]1C)[C@@]24OO3", "Potency": "5.96 µM (active)"},
      {"smiles": "CCCCC1C(=O)NC(=O)N(C2CCCCC2)C1=O", "note": "(stereo not given)", "max response": "0.515% (inactive)"},
      {"smiles": "CN1C(=O)CN=C(c2ccccc2)c2cc([N+](=O)[O-])ccc21", "max response": "-10% (inactive)"},
      {"smiles": "CC(C)C(Br)C(=O)NC(N)=O", "note": "(stereo not given)", "max response": "2.09% (inactive)"},
      {"smiles": "Oc1c(Br)cc(Br)cc1Br", "max response": "2.8% (inactive)"},
      {"smiles": "CC(C)[N+](C)(CCC(C(N)=O)(c1ccccc1)c1ccccc1)C(C)C", "max response": "-1% (inactive)"},
      {"smiles": "CCS(=O)(=O)C(C)(C)S(=O)(=O)CC", "max response": "1.49% (inactive)"},
      {"smiles": "c1ccc2nc(N3CCNCC3)ccc2c1", "max response": "-18% (inactive)"},
      {"smiles": "COP(=O)(OC)OC=C(Cl)Cl", "max response": "-1.59% (inactive)"},
      {"smiles": "COc1ccc2[nH]cc(CCN(C(C)C)C(C)C)c2c1", "max response": "-7.74% (inactive)"},
      {"smiles": "CCOC(C(=O)OCCN(C)C)(c1ccccc1)c1ccccc1", "max response": "-2.86% (inactive)"},
      {"smiles": "COP(=S)(OC)Oc1ccc(Sc2ccc(OP(=S)(OC)OC)cc2)cc1", "max response": "3.86% (inactive)"},
      {"smiles": "CCOC(=O)c1cncn1C(C)c1ccccc1", "note": "(stereo not given)", "max response": "-6.12% (inactive)", "outcome": "inactive"},
      {"smiles": "CN1C(=O)[C@@H](NC(=O)c2cc3ccccc3[nH]2)N=C(c2ccccc2)c2ccccc21", "Potency": "11.9 µM (active)"},
      {"smiles": "COc1cc(N)c(Cl)cc1C(=O)NC1CN2CCC1CC2", "note": "(stereo not given)", "max response": "-0.75% (inactive)"},
      {"smiles": "O=c1[nH]c2cc(Cl)ccc2n1C1CCNCC1", "max response": "-8.77% (inactive)"},
      {"smiles": "C[C@@H]1O[C@@H](O[C@@H]2C=C3CC[C@@H]4[C@H](CC[C@]5(C)[C@@H](c6ccc(=O)oc6)CC[C@]45O)[C@@]3(C)CC2)[C@H](O)[C@H](O)[C@H]1O", "Potency": "0.0335 µM (active)"},
      {"smiles": "O=c1n(Cl)c(=O)n(Cl)c(=O)n1Cl", "max response": "-82.7% (inactive)"},
      {"smiles": "NC(=O)CN1CCCC1=O", "outcome": "inactive"},
      {"smiles": "CN(C)C(=O)Oc1cc(OC(=O)N(C)C)cc(C(O)CNC(C)(C)C)c1", "note": "(stereo not given)", "max response": "-17.2% (inactive)"},
      {"smiles": "C1CN2CCC1CC2", "max response": "1.2% (inactive)"},
      {"smiles": "ClCc1cccc(Cl)c1", "max response": "-1.26% (inactive)"},
      {"smiles": "COc1ccc2c3c1O[C@H]1[C@@H](O)C=C[C@H]4[C@@H](C2)N(C)CC[C@@]341", "Potency": "33.7 µM (active)"},
      {"smiles": "O=C(CCCCl)c1ccc(F)cc1", "outcome": "inactive"},
      {"smiles": "CCOC(=O)C(c1c(O)c2ccccc2oc1=O)c1c(O)c2ccccc2oc1=O", "outcome": "inactive"},
      {"smiles": "C=CCN1CC[C@]23CCCC[C@H]2[C@H]1Cc1ccc(O)cc13", "max response": "-6.38% (inactive)"},
      {"smiles": "C[N+]1(CCC(C(N)=O)(c2ccccc2)c2ccccc2)CCCCC1", "outcome": "inactive"},
      {"smiles": "CN1C2CCC(C)(C)C1CC(OC(=O)C(O)(c1cccs1)c1cccs1)C2", "note": "(stereo not given)", "max response": "-10.3% (inactive)"},
      {"smiles": "CCN(CC)C(C)C(=O)c1ccccc1", "note": "(stereo not given)", "max response": "-27.4% (inactive)"},
      {"smiles": "ClC1=C(Cl)C2(Cl)C(CBr)CC1(Cl)C2(Cl)Cl", "note": "(stereo not given)", "outcome": "inactive"},
      {"smiles": "C=CC[C@]1(O)CC[C@H]2[C@@H]3CCC4=CC(=O)CCC4=C3C=C[C@@]21C", "Potency": "11.9 µM (active)"},
      {"smiles": "CCC1(c2cnc[nH]2)Cc2ccccc2C1", "max response": "-9.84% (inactive)"},
      {"smiles": "O=C(O)CCCCCCNC1c2ccccc2CCc2ccccc21", "max response": "2.21% (inactive)"},
      {"smiles": "CCc1ccc(C2CCNCC2)cc1", "max response": "-21.3% (inactive)"},
      {"smiles": "O=C(CBr)Nc1ccc(Cl)cc1C(=O)c1ccccc1F", "max response": "-0.335% (inactive)"}
    ]}
  ]
}
